The source of these data is PubChem BioAssay (EPA / NIEHS).

The term AC50 denotes the concentration at which the activity in the assay is half-maximal.

Active and inactive are the calls of the source. The calls were made as follows: active = hit-call score of the fitted dose curve at least 0.9, where 1 is the maximum; inactive = score below 0.9.

For this assay, the target named is Hepatocyte nuclear factor 3-beta (Homo sapiens) (UniProt Q9Y261). The experiment in a line: ATG_FoxA2_CIS: Attagene CIS-FACTORIAL HepG2 Assay for human Forkhead box A2 (FOXA2) (AID 2282942). Particulars: HepG2 cis-reporter transcription factor activity, 24 h; actives raise or lower the signal. The protocol: ATG_CIS is a cell-based, multiplexed-readout assay that uses HepG2, a human liver cell line, with measurements taken at 24 hours after chemical dosing in a 24-well plate.ATG_FoxA2_CIS is one of 52 assay component(s) measured or calculated from the ATG_CIS assay. It is designed to make measurements of mRNA induction, a form of inducible reporter, as detected with fluorescence intensity signals by Reverse transcription polymerase chain reaction (RT-PCR) and Capillary electrophoresis technology.Data from the assay component ATG_FoxA2_CIS was analyzed into 1 assay endpoint. This assay endpoint, ATG_FoxA2_CIS, was analyzed with bidirectional fitting relative to DMSO as the negative control and baseline of activity. Using a type of inducible reporter, measures of mRNA for gain or loss-of-signal activity can be used to understand the reporter gene at the transcription factor-level as they relate to the gene FOXA2. Furthermore, this assay endpoint can be referred to as a primary readout, because this assay has produced multiple assay endpoints where this one serves a reporter gene function. To generalize the intended target to other relatable targets, this assay endpoint is annotated to the dna binding intended target family, where the subfamily is forkhead box protein.
Sequence of Hepatocyte nuclear factor 3-beta (Homo sapiens) (Q9Y261 whole entry, looked up): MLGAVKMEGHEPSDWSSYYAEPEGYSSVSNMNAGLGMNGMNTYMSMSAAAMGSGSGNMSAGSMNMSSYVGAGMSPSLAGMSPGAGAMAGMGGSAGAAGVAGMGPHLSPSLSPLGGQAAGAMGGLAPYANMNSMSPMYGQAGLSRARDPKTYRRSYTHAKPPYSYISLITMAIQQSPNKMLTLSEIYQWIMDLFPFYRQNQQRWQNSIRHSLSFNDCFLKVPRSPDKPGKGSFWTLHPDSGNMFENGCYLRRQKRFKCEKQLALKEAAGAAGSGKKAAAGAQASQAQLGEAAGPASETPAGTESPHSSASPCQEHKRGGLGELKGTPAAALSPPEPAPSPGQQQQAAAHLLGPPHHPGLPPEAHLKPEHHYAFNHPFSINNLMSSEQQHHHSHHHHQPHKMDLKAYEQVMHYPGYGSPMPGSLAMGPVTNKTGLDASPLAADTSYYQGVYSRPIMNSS
Human liver HepG2 cells are transiently transfected with multiple reporter transcription units (MRTUs) in 6-well plates using FuGene 6 reagent (Roche; 3 ml FuGene/1 mg DNA). The MRTU constructs are regulated by a cis-regulating element (promoter). […] A major difference between the CIS and TRANS system is that in CIS activities of endogenous TFs are measured, whereas the TRANS assay evaluates changes in activities of exogenous, chimeric NR-Gal4 proteins. […] At the end of 24 hour incubation, total RNA was isolated using TriZol reagent (Invitrogen). The isolated RNA is then reverse-transcribed using oligo(dT) primer and Mo-MLV reverse transcriptase (Invitrogen) with DNAse I (Ambion) treatment for 30 min. The one-tenth of the produced cDNA was amplified by PCR using Taq DNA polymerase (Invitrogen) and two reporter sequence-specific primers. The PCR products were fluorescently labeled by primer extension with 6-arboxyfluorescein (6-FAM) 5'-labeled reporter sequence-specific primer (2 min at 95 C, 20 s at 68 C and 10 min at 72 C) and these products were digested with 5U of HpaI (New England Biolabs) for 2h at 37 C. The fragments were purified using Qiaquick PCR columns (Qiagen), analyzed on an ABI 3130xL genetic analyzer (Applied Biosystems) with peak positions identified by using a set of X-rhodamine (ROX)-labeled MapMarker1000 molecular weight standards (BioVentures). The raw capillary electrophoresis data was processed using Attagraph software (Attagene).
Consider `CC1=C(C=O)C(C)(C)CCC1`, for which the compound was called inactive.
On the same count and under the same terms, next, `OC[C@@H](O)[C@H](O)[C@@H](O)[C@@H](O)CO`: “inactive”.
Still for that read-out and setting: next, `CC(=O)N(C)C`: “inactive”; `C=C(C)C(=O)OCCOCCOC(=O)C(=C)C`: “inactive”; `CC/C=C\C#N`: “inactive”.
For the compound `Cc1cc(O)c2c(c1)C(=O)c1cc(O)cc(O)c1C2=O`, the outcome was inactive.
Still for that read-out and setting: the value for `CC1(C)CC(=O)CC(C)(C)N1` was “inactive”; that for `C=CC(O)CCCCC` (stereo not given) was “inactive”.
In the case of `O=S1(=O)CC=CC1`, the call was inactive.
Take `C=CC(=O)OCC(CO)(COC(=O)C=C)COC(=O)C=C`: the AC50 was 123 µM (active).
`N#CCCNCCC#N`: the compound was called inactive.
Consider `CC(=O)Oc1c(C)c(C)c2c(c1C)CC[C@@](C)(CCC[C@H](C)CCC[C@H](C)CCCC(C)C)O2`, for which the compound was called inactive.
As to `CC(C)(O)C(=O)c1ccc(OCCO)cc1`, the compound was called inactive.
Regarding `C[C@H](CCC(=O)O)[C@H]1CC[C@H]2[C@@H]3CC[C@@H]4C[C@H](O)CC[C@]4(C)[C@H]3CC[C@]12C`, the AC50 is 170 µM (active).
With `COc1ccc(C(C)=O)cc1`, the result was inactive.
`C=C(C)C(=O)OCCN(C)C`: the result was inactive.
Same read-out and setting: next, `CCOC(=O)C(=O)OCC`: “inactive”; `CCCCCC1CCC(=O)O1` (stereo not given): “inactive”; `NC(N)=NC(N)=NCCc1ccccc1`: “inactive”.
On to `CCOC(=O)CC1(C)OCC(C)O1` (stereo not given), for which the compound was classed as inactive.
For `CC1=CC(O)CC(C)(C)C1` (stereo not given), the compound was classed as inactive.
On to `COC(=O)C(C)Oc1ccc(Oc2ncc(C(F)(F)F)cc2Cl)cc1` (stereo not given), for which the call was inactive.
Take `C=COCC1CCC(COC=C)CC1` (stereo not given): the call was inactive.
Regarding `O=C1CCCCCCCCCCCC(=O)OCCO1`, the outcome was inactive.
Still for that read-out and setting: next, `O=C(c1ccc(OCCN2CCCCC2)cc1)c1c(-c2ccc(O)cc2)sc2cc(O)ccc12`: “inactive”; `O=C(O)C1=NN(c2ccc(S(=O)(=O)O)cc2)C(=O)C1`: “inactive”.
Still for that read-out and setting: the value for `CCCCCCC(C)O` (stereo not given) was “inactive”.
On to `CC(C)=CCCC(C)=CC(=O)O`, for which the call was inactive.
Take `CC/C=C\CCOC(=O)C(C)C`: the result was inactive.
On to `O=S(=O)(O)CCCN1CCOCC1`, for which the call was inactive.
`COc1ccc(N)c(C)c1`: the result was inactive.
Consider `CCCC1CCOC(C)S1` (stereo not given), for which the compound was called inactive.
On the same count and under the same terms, next, `Brc1cc(Br)cc(Br)c1`: “inactive”; `CCCCCCCCSCc1cc(C)c(O)c(CSCCCCCCCC)c1`: “inactive”; `CC(C)N(c1ccccc1)C(C)C`: “inactive”.
The same measure, in the same setting: next, `CCCCOCCOCCOCCO`: “inactive”.
Regarding `CCCCOCCOCCO`, the compound was called inactive.
The same measure, in the same setting: the value for `CCn1cc(C(=O)O)c(=O)c2ccc(C)nc21` was “inactive”; that for `CC1COC(=O)O1` (stereo not given) was “inactive”.
On to `CC(C)Cc1ccccc1`, for which the call was inactive.
